This passage reports outcome and AC50 results from PubChem BioAssay (EPA / NIEHS).

Results filed as inconclusive are left out. Activity calls are given as the source filed them. Rule for the calls: active = hit-call score of the fitted dose curve at least 0.9, where 1 is the maximum; inconclusive = response in the unintended direction; inactive = score below 0.9.

A short description of this test: Tanguay_ZF_120hpf_SWIM_legacy: (Legacy) Oregon State University Tanguay Lab 120 Hour Post-fertilization zebrafish Assay for Swim Bladder Malformation (AID 2283654).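 Note: swim bladder malformation in each larva scored yes or no under brightfield.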 As to the method:
Tanguay_ZF_120hpf_legacy is a whole embryo, multiplexed endpoint assay using zebrafish larvae exposed for 120 hours post fertilization on a 96-well plate.Tanguay_ZF_120hpf_SWIM_legacy is one of one assay component(s) measured or calculated from the Tanguay_ZF_120hpf_legacy assay. It is designed to make measurements of zebrafish development as detected with brightfield microscopy of developing zebrafish embryos.Data from the assay component Tanguay_ZF_120hpf_SWIM_legacy was analyzed into 1 assay endpoints. This assay endpoint, Tanguay_ZF_120hpf_SWIM_legacy, was analyzed in the positive analysis fitting direction relative to DMSO as the negative control and baseline of activity. Using a type of morphology reporter, gain-of-signal activity can be used to understand changes in developmentals as they relate to the whole embryo. To generalize the intended target to other relatable targets, this assay endpoint is annotated to the zebrafish development intended target family, where the subfamily is swim bladder morphogenesis.
Zebrafish husbandry: Tropical 5D wild-type adult zebrafish were housed in at an approximate density of 1000 per 100 gallon tank at the Sinnhuber Aquatic Research Laboratory, Oregon State University, Corvallis, OR. Each tank was kept at standard laboratory conditions of 28C on a 14-h light/10-h dark photoperiod in fish water consisting of reverse osmosis water supplemented with a commercially available salt (Instant Ocean). Spawning funnels were placed into the tanks the night prior, and embryos were collected and staged. To increase bioavailability, the chorion was enzymatically removed using pronase (63.6mg/ml, >/= 3.5U/mg, Sigma-Aldrich: P5147) at 4 hours post fertilization (hpf) using a custom automated dechorionator.Chemical exposures: Six hpf dechorionated embryos were placed 1 embryo per well in a 96-well plate prefilled with 90 ul of EM using automated embryo placement systems (AEPS). Ten microliters of each row of dilution plate 2 was added to 2 exposure plates. The final DMSO concentration used was 0.64% (vol/vol). Thirty-two embryos were also exposed to 5uM trimethyltin chloride (positive control). Plates were sealed to prevent evaporation and foil covered to reduce light exposure and kept in a 28C incubator. Embryos were statically exposed until 120 hpf. At 24 hpf, embryos were assessed for photomotor response using a custom photomotor response analysis tool (PRAT) and for developmental toxicity endpoints (MO24: mortality at 24 hpf, DP: developmental progression, SM: spontaneous movement, and NC: notochord distortion). At 120 hpf, locomotor activity was measured using Viewpoint Zebralab and assessed for 18 endpoints. Zebrafish acquisition and analysis program (ZAAP), a custom program designed to inventory, acquire, and manage zebrafish data, was used to collect developmental endpoints as either present or absent (i.e., binary responses were recorded). If mortality occurred for an embryo (at either 24 or 120 hpf), the non-mortality endpoints were not measured.
As to `O=[N+]([O-])c1ccc(O)cc1`, the result was inactive.
As to `CCc1nn(C2CCCCC2)c2cc(C3(C#N)CCC(C(=O)O)CC3)ccc12` (stereo not given), the AC50 is 419 nM (active).
As for `CCCCCCCCCCCCc1ccccc1S(=O)(=O)O`, the call was inactive.
Consider `Cc1oc(-c2ccccc2)nc1CCOc1ccc(C[C@H](Nc2ccccc2C(=O)c2ccccc2)C(=O)O)cc1`, for which the outcome was inactive.
The same measure, in the same setting: the value for `CC(=O)NC1(c2cccc(F)c2)CCN(CC[C@@]2(c3ccc(Cl)c(Cl)c3)CN(c3ccccc3)C(=O)CO2)CC1` was “inactive”.
As to `CCC(=C(c1ccc(O)cc1)c1ccc(OCCN(C)C)cc1)c1ccccc1`, the outcome was inactive.
As for `CCCOc1sc(C(=O)N2CCC(c3cc(CN)ccc3F)CC2)c(C)c1Br`, the compound was classed as inactive.
On the same count and under the same terms, the value for `C=C(C)C(=O)OCCC(F)(F)C(F)(F)C(F)(F)C(F)(F)C(F)(F)C(F)(F)F` was “inactive”; that for `CN(C)C=O` was “inactive”.
The same measure, in the same setting: the same measure for `O=c1c(-c2ccc(O)cc2)coc2cc(O)ccc12`: “inactive”; for `CN1CCN(c2ccccc2/C=C2\SCCN(c3ccc(Cl)c(Cl)c3)C2=O)CC1`: “inactive”.
As for `Cc1cc(CCN2CCN(c3nsc4ccccc34)CC2)cc2c1NC(=O)CC2(C)C`, the AC50 was 3820 nM (active).
As to `OCCC(F)(F)C(F)(F)C(F)(F)C(F)(F)C(F)(F)C(F)(F)F`, the compound was called inactive.
Turning to `CC(C)(C)CC(C)(C)c1ccc(O)c(-n2nc3ccccc3n2)c1`, the compound was classed as inactive.
The same measure, in the same setting: the same measure for `CCCCCCCC(=O)O`: “inactive”; for `C#C[C@]1(O)CC[C@H]2[C@@H]3CCC4=CC(=O)CC[C@@H]4[C@H]3CC[C@@]21C`: “inactive”.
The same measure, in the same setting: the same measure for `COCC(C)OCC(C)O` (stereo not given): “inactive”; for `CC(C)(C)c1cc(C(C)(C)C)c(O)c(C(C)(C)C)c1`: “inactive”; for `O=C(O)Cc1cc(I)c(Oc2cc(I)c(O)c(I)c2)c(I)c1`: “inactive”.
Turning to `COc1ccc([N+](=O)[O-])cc1N`, the compound was classed as inactive.
Still for that read-out and setting: the same measure for `CCCCC(CC)COC(=O)CCCCC(=O)OCC(CC)CCCC` (stereo not given): “inactive”; for `CC(C)CCCCCCOC(=O)CCCCC(=O)OCCCCCCC(C)C`: “inactive”; for `NC(=O)N1C(=O)C(C(=O)c2cc(Cl)cs2)c2cc(F)c(Cl)cc21` (stereo not given): “inactive”.
The same measure, in the same setting: the same measure for `CC(C)(C)c1cccc(C(C)(C)C)c1O`: “inactive”.
As for `Nc1cccc2c(N)cccc12`, the compound was classed as inactive.
`CCCCOCCO`: the compound was classed as inactive.
The same measure, in the same setting: the same measure for `CCC(C)(C)C1CCC(O)CC1` (stereo not given): “inactive”; for `CC1=C(/C=C/C(C)=C/C=C/C(C)=C/C(=O)O)C(C)(C)CCC1`: “inactive”.
In the case of `OC1CCCCC1`, the compound was called inactive.
As to `O=C(OCCOCCOC(=O)c1ccccc1)c1ccccc1`, the call was inactive.
On the same count and under the same terms, the same measure for `Oc1cccc(O)c1`: “inactive”; for `CCCCCCCCCCCCCCCS(=O)(=O)Oc1ccccc1`: “inactive”; for `c1ccc2c(c1)ccc1ccccc12`: “inactive”.
Same read-out and setting: the same measure for `CCCCCCCCC(=O)O`: “inactive”; for `CN1CCC[C@H]1c1cccnc1`: “inactive”.
Consider `CCCCCCCCCCCCN1CCCC1=O`, for which the compound was called inactive.
The same measure, in the same setting: the same measure for `COC(=O)CCCCC(=O)OC`: “inactive”; for `c1ccc2c(c1)Cc1ccccc1-2`: “inactive”.
Consider `c1ccc2cc3c(ccc4ccccc43)cc2c1`, for which the result was inactive.
In the case of `OCCC(F)(F)C(F)(F)C(F)(F)C(F)(F)C(F)(F)C(F)(F)C(F)(F)C(F)(F)F`, the call was inactive.
